This passage reports growth inhibition results from PubChem BioAssay (NCI).

The nature of experiment [1]: NCI Yeast Anticancer Drug Screen. Data for the rad50 strain (AID 155).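 Further: 0% = growth of vehicle-only cultures of the same strain.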 Particulars: S. cerevisiae rad50 strain growth inhibition, stronger effect = higher value. The method in brief:
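Compounds were tested on a yeast strain with an engineered DNA damage repair alteration; the reported value is growth inhibition normalised to vehicle treatment.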

Experiment [2] in a line: NCI Yeast Anticancer Drug Screen. Data for the mec2-1 strain (AID 157). Particulars: S. cerevisiae mec2-1 strain, stronger effect = higher value. The method, boiled down:
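Test agents were screened against the mec2-1 yeast strain, with defined DNA repair or cell cycle alteration. Growth was scored as inhibition against vehicle-only controls.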

The nature of experiment [3]: NCI Yeast Anticancer Drug Screen. Data for the sgs1 mgt1 strain (AID 161).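 Further: 0% = growth of cultures given vehicle only.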 Particulars: S. cerevisiae sgs1 mgt1 strain, stronger effect = higher value. The method in brief:
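Inhibition of yeast growth, normalised to vehicle-treated controls, is reported for a strain bearing genetic alterations in DNA damage repair.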

The nature of experiment [4]: NCI Yeast Anticancer Drug Screen. Data for the cln2 rad14 strain (AID 165).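 Further: 0% = growth equal to vehicle treated cultures.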 Particulars: S. cerevisiae cln2 rad14 strain, stronger effect = higher value. The method, boiled down: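 Growth of compound-exposed yeast (cln2 rad14 genotype) measured and expressed as inhibition relative to vehicle.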
Experiment [5] can be described thus: NCI Yeast Anticancer Drug Screen. Data for the bub3 strain (AID 167). Particulars: S. cerevisiae bub3 mutant strain, stronger effect = higher value. The method in brief:
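Growth of a checkpoint-deficient yeast mutant is measured after compound exposure. Values represent inhibition relative to vehicle.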

The nature of experiment [6]: NCI Yeast Anticancer Drug Screen. Data for the mlh1 rad18 strain (AID 175). Particulars: S. cerevisiae mlh1 rad18 strain growth inhibition, stronger effect = higher value. The method in brief: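 In this whole-cell yeast screen, a strain with altered DNA damage repair is challenged with compound, and its growth is measured against matched vehicle-treated controls.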
Setting [7] is: at 5.0 µM (retest, dose inferred, filed as 0.5).
[8] abbreviates: at 50.0 µM (retest, dose inferred, filed as 5.0).

Compounds without any hit were thinned out: in the full panel of roughly 79,000, 15% have a hit. Unmarked numbers belong to inactive results. Active and inactive are the calls of the source. No stated cut-off is given here; in the data, active means growth inhibition above about 70%; inactive means the rest.

For the molecule `COc1ccc(S)cc1`, the growth inhibition is 0% in experiment [1] (setting [7]); 72% (active) in experiment [1] (setting [8]); 78.9% (active) in experiment [1] (at 50.0 µM); 3% in experiment [2] (setting [7]); 51% in experiment [2] (setting [8]); 39.7% in experiment [2] (at 50.0 µM). The growth inhibition in experiment [3] (setting [7]) is 0%; in experiment [3] (setting [8]), 89% (active); in experiment [3] (at 50.0 µM), 94% (active); in experiment [4] (setting [7]), -3%; in experiment [4] (setting [8]), 80% (active); in experiment [4] (at 50.0 µM), 69.5%. Moreover, the growth inhibition in experiment [5] (setting [7]) is 0%; in experiment [5] (setting [8]), 62%; in experiment [5] (at 50.0 µM), 76.5% (active); in experiment [6] (setting [7]), 2%; in experiment [6] (setting [8]) it was 86% (active); in experiment [6] (at 50.0 µM), 83.8% (active).
Consider `N#CC1C(=O)NC(=O)C(C#N)C1c1ccc(Cl)c(Cl)c1` (stereo not given), for which the growth inhibition in experiment [1] (setting [7]) is -1%; in experiment [1] (setting [8]), 42%; in experiment [1] (at 50.0 µM), 89.2% (active); in experiment [2] (setting [7]), -1%; in experiment [2] (setting [8]), 35%; in experiment [2] (at 50.0 µM), 39.5%. Further, the growth inhibition in experiment [3] (setting [7]) was 1%; in experiment [3] (setting [8]), 26%; in experiment [3] (at 50.0 µM), 57.5%; in experiment [4] (setting [7]), -7%; in experiment [4] (setting [8]), -2%; in experiment [4] (at 50.0 µM) it was 21.9%. The growth inhibition in experiment [5] (setting [7]) was -8%; in experiment [5] (setting [8]), 34%; in experiment [5] (at 50.0 µM), 58.3%; in experiment [6] (setting [7]) it was -2%; in experiment [6] (setting [8]), 53%; in experiment [6] (at 50.0 µM) it was 63.4%.
With `O=C1CCSC(=S)N1c1ccc(Br)c(Cl)c1`, the growth inhibition in experiment [1] (setting [7]) was 13%; in experiment [1] (setting [8]), 94% (active); in experiment [1] (at 50.0 µM), 39.8%; in experiment [2] (setting [7]) it was 9%; in experiment [2] (setting [8]), 94% (active); in experiment [2] (at 50.0 µM), 39.4%. The growth inhibition was 52% in experiment [3] (setting [7]); 99% (active) in experiment [3] (setting [8]); 72.3% (active) in experiment [3] (at 50.0 µM); -4% in experiment [4] (setting [7]); 79% (active) in experiment [4] (setting [8]); 12.7% in experiment [4] (at 50.0 µM). The growth inhibition in experiment [5] (setting [7]) is -4%; in experiment [5] (setting [8]) it was 98% (active); in experiment [5] (at 50.0 µM), 13.8%; in experiment [6] (setting [7]) it was 29%; in experiment [6] (setting [8]) it was 99% (active); in experiment [6] (at 50.0 µM), 69.5%.
As to `O=C(OCCC1CCCCC1)c1cc([N+](=O)[O-])cc([N+](=O)[O-])c1`, the growth inhibition in experiment [1] (setting [7]) is 4%; in experiment [1] (setting [8]) it was 79% (active); in experiment [1] (at 50.0 µM), 83.1% (active); in experiment [2] (setting [7]), 13%; in experiment [2] (setting [8]) it was 76% (active); in experiment [2] (at 50.0 µM) it was 75% (active). The growth inhibition in experiment [3] (setting [7]) was 10%; in experiment [3] (setting [8]), 70% (active); in experiment [3] (at 50.0 µM) it was 90.3% (active); in experiment [4] (setting [7]), 6%; in experiment [4] (setting [8]) it was 71% (active); in experiment [4] (at 50.0 µM), 80.5% (active). The growth inhibition was 5% in experiment [5] (setting [7]); 82% (active) in experiment [5] (setting [8]); 88.5% (active) in experiment [5] (at 50.0 µM); 12% in experiment [6] (setting [7]); 86% (active) in experiment [6] (setting [8]); 89.8% (active) in experiment [6] (at 50.0 µM).
`O=C(N/C(=C\c1cccc([N+](=O)[O-])c1)c1nc2ccccc2s1)c1ccccc1`: the growth inhibition in experiment [1] (setting [7]) is 36%; in experiment [1] (setting [8]), 98% (active); in experiment [1] (at 50.0 µM) it was 98.5% (active); in experiment [2] (setting [7]), 29%; in experiment [2] (setting [8]) it was 98% (active); in experiment [2] (at 50.0 µM), 98.6% (active). For the same molecule, the growth inhibition is 55% in experiment [3] (setting [7]); 98% (active) in experiment [3] (setting [8]); 98.9% (active) in experiment [3] (at 50.0 µM); 12% in experiment [4] (setting [7]); 98% (active) in experiment [4] (setting [8]); 98.1% (active) in experiment [4] (at 50.0 µM). Further, the growth inhibition in experiment [5] (setting [7]) is 40%; in experiment [5] (setting [8]), 98% (active); in experiment [5] (at 50.0 µM), 97.8% (active); in experiment [6] (setting [7]), 29%; in experiment [6] (setting [8]) it was 98% (active); in experiment [6] (at 50.0 µM), 98.2% (active).
Consider `NC(=S)N/N=C/c1ccc([N+](=O)[O-])o1`, for which the growth inhibition was 11% in experiment [1] (setting [7]); 27% in experiment [1] (setting [8]); 66% in experiment [1] (at 50.0 µM); 3% in experiment [2] (setting [7]); 14% in experiment [2] (setting [8]); 43.7% in experiment [2] (at 50.0 µM). For the same molecule, the growth inhibition in experiment [3] (setting [7]) is 4%; in experiment [3] (setting [8]), 24%; in experiment [3] (at 50.0 µM) it was 65.2%; in experiment [4] (setting [7]), -3%; in experiment [4] (setting [8]), 2%; in experiment [4] (at 50.0 µM), 13.7%. In addition, the growth inhibition in experiment [5] (setting [7]) is 10%; in experiment [5] (setting [8]), 45%; in experiment [5] (at 50.0 µM), 24.2%; in experiment [6] (setting [7]), 13%; in experiment [6] (setting [8]) it was 43%; in experiment [6] (at 50.0 µM) it was 75.3% (active).
For the molecule `CN(C)CCCSc1c2ccccc2nc2cc(NCC(=O)Nc3ccccc3-c3ccccc3NC(=O)CNc3ccc4c(SCCCN(C)C)c5ccccc5nc4c3)ccc12`, the growth inhibition is 53% in experiment [1] (setting [7]); 98% (active) in experiment [1] (setting [8]); 90.6% (active) in experiment [1] (at 50.0 µM); 38% in experiment [2] (setting [7]); 99% (active) in experiment [2] (setting [8]); 92.5% (active) in experiment [2] (at 50.0 µM). Further, the growth inhibition was 32% in experiment [3] (setting [7]); 98% (active) in experiment [3] (setting [8]); 93.3% (active) in experiment [3] (at 50.0 µM); 30% in experiment [4] (setting [7]); 63% in experiment [4] (setting [8]); 78.3% (active) in experiment [4] (at 50.0 µM). Moreover, the growth inhibition in experiment [5] (setting [7]) is 39%; in experiment [5] (setting [8]) it was 98% (active); in experiment [5] (at 50.0 µM), 91.5% (active); in experiment [6] (setting [7]), 41%; in experiment [6] (setting [8]), 98% (active); in experiment [6] (at 50.0 µM), 90.7% (active).
As to `CC(=O)C1(O)C(Br)CC2C3CC=C4CC(O)CCC4(C)C3CCC21C` (stereo not given), the growth inhibition in experiment [1] (setting [7]) is 43%; in experiment [1] (setting [8]) it was 98% (active); in experiment [1] (at 50.0 µM), 90.3% (active); in experiment [2] (setting [7]), 37%; in experiment [2] (setting [8]), 99% (active); in experiment [2] (at 50.0 µM) it was 79.5% (active). Further, the growth inhibition in experiment [3] (setting [7]) was 46%; in experiment [3] (setting [8]), 98% (active); in experiment [3] (at 50.0 µM) it was 86.4% (active); in experiment [4] (setting [7]), 37%; in experiment [4] (setting [8]), 98% (active); in experiment [4] (at 50.0 µM), 87.9% (active). Also, the growth inhibition in experiment [5] (setting [7]) was 49%; in experiment [5] (setting [8]), 98% (active); in experiment [5] (at 50.0 µM), 85% (active); in experiment [6] (setting [7]) it was 53%; in experiment [6] (setting [8]), 98% (active); in experiment [6] (at 50.0 µM) it was 83.8% (active).
Turning to `O=c1sc(=S)[nH]c2ccccc12`, the growth inhibition was -3% in experiment [1] (setting [7]); 10% in experiment [1] (setting [8]); 76.8% (active) in experiment [1] (at 50.0 µM); 6% in experiment [2] (setting [7]); 43% in experiment [2] (setting [8]); 69.1% in experiment [2] (at 50.0 µM). The growth inhibition is 3% in experiment [3] (setting [7]); 41% in experiment [3] (setting [8]); 78.9% (active) in experiment [3] (at 50.0 µM); -4% in experiment [4] (setting [7]); 3% in experiment [4] (setting [8]); 71.5% (active) in experiment [4] (at 50.0 µM). In addition, the growth inhibition was -1% in experiment [5] (setting [7]); 7% in experiment [5] (setting [8]); 67.5% in experiment [5] (at 50.0 µM); 16% in experiment [6] (setting [7]); 31% in experiment [6] (setting [8]); 72.2% (active) in experiment [6] (at 50.0 µM).
For `COc1cc(CC#N)c(NC(C)=O)cc1OC`, the growth inhibition in experiment [1] (setting [7]) is 0%; in experiment [1] (setting [8]), -4%; in experiment [1] (at 50.0 µM) it was -2.3%; in experiment [2] (setting [7]) it was -41%; in experiment [2] (setting [8]), -3%; in experiment [2] (at 50.0 µM) it was 28.6%. Moreover, the growth inhibition in experiment [3] (setting [7]) was 0%; in experiment [3] (setting [8]), -2%; in experiment [3] (at 50.0 µM), -8.45%; in experiment [4] (setting [7]) it was 1%; in experiment [4] (setting [8]) it was -2%; in experiment [4] (at 50.0 µM), 41%. Also, the growth inhibition in experiment [5] (setting [7]) is -7%; in experiment [5] (setting [8]) it was -7%; in experiment [5] (at 50.0 µM) it was 6.05%; in experiment [6] (setting [7]), -1%; in experiment [6] (setting [8]) it was -3%; in experiment [6] (at 50.0 µM) it was 9.1%.
